Compound activity: PubChem, National Center for Advancing Translational Sciences (NCATS)
LASV entry inh = Lassa virus entry inhibition; Potency, µM (highest dose often 37.9 µM), without a hit: at the top dose activity change, negative = inhibition, most hits filed as inhibitors; hit rate 1.2% among 300,000; Lassa virus pseudotype entry inhibition, cell reporter; calls by dose curve; tested in HEK293 cells; note: potency is the fitted concentration of half-maximal effect; % is set by controls: 0 for no effect and ±100 for the full control effect; nearly all actives have a fitted effect of over 50% in size
MARV entry inh = Marburg virus entry inhibition; Marburg virus pseudotyped entry inhibition, cell reporter; Potency, µM (doses to about 37.8 µM), inactives show at the highest dose activity change, negative = inhibition, hits mostly inhibitors; hit rate 1.8% among 300,000; AID 540276; calls by dose curve; tested in HEK293 cells; note: potency is the fitted concentration of half-maximal effect; % is set by controls: 0 for no effect and ±100 for the full control effect
Cycloheximide cs = affects cycloheximide protein synthesis inhibition readout, counter-screen; cell reporter, cycloheximide protein synthesis inhibition counterscreen; hit rate 12% among 300,000; max response, %; AID 2314; in the data active = max response mostly above about 13%, no sharp cut-off; inactive = mostly below about 14%; note: read at 38.3 µM for the half of the compounds with a filed dose; 0% is about no effect
Shiga toxin inh = blocks Shiga toxin action in Vero cells. Vero cells, Shiga toxin protein synthesis inhibition reporter. inhibition, % at 38.7 µM. hit rate 9.2% among 290,000. AID 2315; in the data active = inhibition mostly above about 28%, no sharp cut-off; inactive = mostly below about 43%; note: 0% is about no effect
An asterisk follows results filed as active; [ ] = another dose, or the depositor's remark. Sampled rows, rich in hits. Any-hit rate of the full collection: about 12%.

What do the screens show for `Cc1cc(C)nc(/N=C(\N)N2CCc3ccccc32)n1`?
LASV entry inh: 21%[46.1 µM]; MARV entry inh: inconclusive; Cycloheximide cs: 33*; Shiga toxin inh: 88*

How did CCOc1cc(/C=C2/C(=N)N3C=CSC3=NC2=O)ccc1OCCCOc1ccccc1C do in these assays?
Cycloheximide cs: 38*; Shiga toxin inh: 16

What do the screens show for `COc1ccc(-c2noc(-c3cccc(Cl)c3)n2)cc1OC`?
LASV entry inh: 17%; MARV entry inh: inconclusive; Cycloheximide cs: 2; Shiga toxin inh: 11

How did Nc1c(C(=O)Nc2ccccc2F)sc2nc(-c3cccnc3)ccc12 do in these assays?
LASV entry inh: inconclusive; MARV entry inh: inconclusive; Cycloheximide cs: 3; Shiga toxin inh: 27

How did COc1ccccc1-c1ccc(SCc2ccc(C)cc2)nn1 do in these assays?
LASV entry inh: -15%; MARV entry inh: inconclusive; Cycloheximide cs: 32*; Shiga toxin inh: 76*

Results for Cn1cccc1CC(=O)NNC(=S)NC(=O)c1ccccc1Br ?
LASV entry inh: -27%[46.1 µM]; MARV entry inh: inconclusive; Cycloheximide cs: 3; Shiga toxin inh: -4

Results for Cc1cccc(OCCCn2c(CO)nc3ccccc32)c1 ?
LASV entry inh: inconclusive; MARV entry inh: inconclusive; Cycloheximide cs: 44*; Shiga toxin inh: 122*

Results for C=C1CC[C@H](O)C/C1=C/C=C1\CCC[C@]2(C)[C@@H]([C@H](C)CCCC(C)C)CC[C@@H]12 ?
Cycloheximide cs: 34*; Shiga toxin inh: 89*

How did COc1ccc(/C=N\NC(=O)c2ccccc2)cc1COc1ccc(F)cc1 do in these assays?
Cycloheximide cs: 27*; Shiga toxin inh: 198

What do the screens show for `O=C(NCC(=O)N(Cc1ccccc1)C(C(=O)NC1CCCC1)c1ccncc1)c1ccco1` (centres undefined)?
LASV entry inh: inconclusive; MARV entry inh: -6%; Cycloheximide cs: 20*; Shiga toxin inh: 15

What do the screens show for `CC(=O)Nc1cccc(NC(=O)CSc2nc3c(c(=O)n(C)c(=O)n3C)n2C)c1`?
LASV entry inh: 8%; MARV entry inh: 1%[46.1 µM]; Cycloheximide cs: -2; Shiga toxin inh: -5

How did CCOC(=O)c1scc(-c2ccc(C)cc2)c1S(=O)(=O)Nc1cccc(CC)c1 do in these assays?
LASV entry inh: 1%[46.1 µM]

What do the screens show for `COc1ccccc1OCC(O)CN1CCN(C(=O)c2ccccc2)CC1` (centres undefined)?
LASV entry inh: 4%; MARV entry inh: inconclusive; Cycloheximide cs: -1; Shiga toxin inh: -5

What do the screens show for `N/C(=N\OC(=O)Cc1ccc(Cl)cc1)c1ccccn1`?
LASV entry inh: inconclusive; MARV entry inh: -16%; Cycloheximide cs: 20*; Shiga toxin inh: 32

Results for CSCCC(NS(=O)(=O)c1ccc(C)cc1)C(=O)Nc1ccc(C)cn1 (centres undefined) ?
LASV entry inh: 9%; MARV entry inh: 21%

Results for COC(=O)C(C)(C)ONC(=O)Nc1ccccc1 ?
LASV entry inh: 25%; MARV entry inh: inconclusive; Cycloheximide cs: -2; Shiga toxin inh: 28

What do the screens show for `CCCCCC1(C)NC(=S)N(c2ccccc2)N1` (centres undefined)?
LASV entry inh: -20%; MARV entry inh: -14%[46.1 µM]; Cycloheximide cs: 20*; Shiga toxin inh: 39

What do the screens show for `CCN(CC)P(=O)(Nc1ccc(C)cc1Br)c1ccc(N(C)C)cc1NC(=O)c1ccco1` (centres undefined)?
MARV entry inh: 11µM*; Cycloheximide cs: 14; Shiga toxin inh: 17

How did O=C(Nc1ccc(-c2nc3ccccc3o2)cc1)c1cc(-n2cnnc2)ccc1Cl do in these assays?
LASV entry inh: inconclusive; MARV entry inh: inconclusive; Cycloheximide cs: 23*; Shiga toxin inh: 56*

What do the screens show for `Cc1sc(NC(=O)c2ccccc2F)c(CN2CCCCC2C)c1C` (centres undefined)?
LASV entry inh: -6%; MARV entry inh: inconclusive; Cycloheximide cs: 71*; Shiga toxin inh: 61*

How did Cc1ccc(NC(=O)CN2C(=O)S/C(=C/c3ccc(-c4cc(C(=O)O)ccc4C)o3)C2=O)cc1C do in these assays?
LASV entry inh: 7%; MARV entry inh: 21%; Cycloheximide cs: -2; Shiga toxin inh: -7

What do the screens show for `CCCC1O[C@@H]2C[C@H]3[C@@H]4CCC5=CC(=O)C=C[C@]5(C)[C@H]4[C@@H](O)C[C@]3(C)[C@]2(C(=O)CO)O1` (some centres undefined)?
LASV entry inh: inconclusive; MARV entry inh: 9.2µM*; Cycloheximide cs: -2; Shiga toxin inh: -10

What do the screens show for `Cc1csc(Nc2cccc3ccccc23)n1`?
LASV entry inh: 4%; MARV entry inh: inconclusive; Cycloheximide cs: 21*; Shiga toxin inh: 97

What do the screens show for `O=C(CCc1ccccc1)NCCc1ccc(F)cc1`?
Cycloheximide cs: 27*; Shiga toxin inh: 29

How did Cc1ccc(OCCCn2ccnc2)c(Br)c1 do in these assays?
Cycloheximide cs: 20*; Shiga toxin inh: 33

How did O=C(Oc1ccc2ccc(=O)oc2c1)N1CCOCC1 do in these assays?
LASV entry inh: 23%; MARV entry inh: 29%; Cycloheximide cs: 7; Shiga toxin inh: 76

How did Cc1ccc(OCc2cn3cccnc3n2)cc1 do in these assays?
LASV entry inh: 21%; MARV entry inh: -34%; Cycloheximide cs: 55*; Shiga toxin inh: 104*

Results for Cc1ccc(-n2ncc3c(N4CCCC(C)C4)ncnc32)c(C)c1 (centres undefined) ?
MARV entry inh: 0%; Cycloheximide cs: 65*; Shiga toxin inh: 83*

Results for O=C(COc1ccc2ccccc2c1)N1CCN(c2ccccc2)CC1 ?
LASV entry inh: -23%; MARV entry inh: -15%

Results for CCCCC(=O)N/N=C/c1c(O)n(Cc2ccco2)c(=O)[nH]c1=O ?
LASV entry inh: 0%; MARV entry inh: inconclusive; Cycloheximide cs: 1; Shiga toxin inh: 12

What do the screens show for `O=c1[nH]c(=S)c2[nH]c(=S)n(-c3ccccc3)c2[nH]1`?
LASV entry inh: 16%[46.1 µM]; MARV entry inh: -12%[46.1 µM]

How did CC(C)(C)c1ccc(OCCCn2ccnc2)cc1 do in these assays?
LASV entry inh: -1%[46.1 µM]; MARV entry inh: 16%[46.1 µM]; Cycloheximide cs: 8.4*; Shiga toxin inh: 15

Results for CCc1ccc(OCc2nc(-c3ccc(OC)c(OC)c3)no2)c(Br)c1 ?
LASV entry inh: 26%[46.1 µM]; MARV entry inh: inconclusive

Results for C=CCn1c(O)c(C(C)=Nc2ccc(C(=O)OCC)cc2)c(=O)[nH]c1=O ?
LASV entry inh: 10%; MARV entry inh: -28%; Cycloheximide cs: 7; Shiga toxin inh: 43

What do the screens show for `O=C(Nc1cccc(-c2cnc3ccccc3n2)c1)c1cccc(NC(=O)c2ccco2)c1`?
LASV entry inh: inconclusive; MARV entry inh: 12µM*; Cycloheximide cs: 43*; Shiga toxin inh: 46*

Results for COc1ccc(Br)cc1C(=O)Nc1ccc(C(=O)O)cc1 ?
LASV entry inh: 6%[46.1 µM]; MARV entry inh: 0%[46.1 µM]; Cycloheximide cs: -4; Shiga toxin inh: 14

How did O=C(/C=C/c1cccs1)c1ccc([N+](=O)[O-])cc1 do in these assays?
LASV entry inh: 1%; MARV entry inh: 6%; Cycloheximide cs: 1; Shiga toxin inh: 9

How did CCCC(=O)N(CCN1CCOCC1)c1nc2cc(C)c(C)cc2s1 do in these assays?
LASV entry inh: inconclusive; MARV entry inh: -5%[46.1 µM]; Cycloheximide cs: 51*; Shiga toxin inh: 91*

How did O=C(Nc1ccccc1)c1cccc(N2C(=O)CCC2=O)c1 do in these assays?
LASV entry inh: 5%; MARV entry inh: inconclusive; Cycloheximide cs: -3; Shiga toxin inh: -13

How did COC(=O)c1ccccc1CSc1nsc(/C=C/N(C)C)c1C#N do in these assays?
Cycloheximide cs: -6; Shiga toxin inh: -10

What do the screens show for `Cc1ccc(N=C2C(=S)N(c3ccc(C)cc3)C(=N)N2/N=C/c2ccc(Cl)cc2)cc1`?
LASV entry inh: inconclusive; MARV entry inh: inconclusive; Cycloheximide cs: 48*; Shiga toxin inh: 74*
